Screening results deposited in PubChem by National Center for Advancing Translational Sciences (NCATS).
Sampled rows, rich in hits. Any-hit rate of the full collection: about 6.7%.
KB-3-1 cytotox – KB-3-1 parental cell cytotoxicity; KB-3-1 viability, CellTiter-Glo ATP luminescence, 72 h; Potency, µM (titrated, usually from 46.1 µM), most hits filed as cytotoxic; actives 1.4% (n = 400,000); note: nearly all actives have a fitted effect of over 60% in size
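Multi-concentration cytotoxicity screen in KB-3-1 cells grown in DMEM lacking phenol red with 10% FBS. After 72 h at 37 °C with compound, ATP-dependent luminescence was recorded.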
PINK1 modulator – PINK1 expression modulation. AID 624263. Potency, µM (series often up to 76.6 µM), hits mostly activators. PINK1 immunofluorescence, high-content cytometry, 24 h. actives 0.2% (n = 410,000); active = well fitted activation curve with a large enough effect; inconclusive = small, poorly fitted or top-dose-only effect; cell line not stated here; note: nearly all actives have a fitted effect of over 65% in size
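Compound titrations (5 concentrations, 24 h) on a stable cell line; DMSO and CCCP controls. Endpoint: fixed-cell PINK1 immunofluorescence with mitochondrial, cell and nuclear markers, scanned by microplate cytometer.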
MCF10A rereplic – inducers of DNA re-replication in MCF 10A breast cells | MCF 10A DNA re-replication, Hoechst nuclear intensity, 48 h | Potency, µM (highest dose often 46.1 µM), hits mostly activators | actives 2.9% (n = 350,000) | AID 624296; note: nearly all actives have a fitted effect of over 50% in size
SW480 rereplic – induces DNA re-replication in SW480 colon adenocarcinoma cells; AID 624297; actives 1.8% (n = 340,000); SW480 DNA re-replication, Hoechst DNA content imaging, 48 h; Potency, µM (highest dose often 46.1 µM), most hits filed as activators; note: nearly all actives have a fitted effect of over 55% in size
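First, 250 cells per well were seeded. Next, compound or vehicle (23 nL) was pinned in, plates sat 48 hr at 37 C. Finally Hoechst was added for 40 min before fluorescence scanning.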
KB-V1 MDR tox – kills drug-selected multidrug resistant KB-V1 cells; KB-V1 MDR cells viability, CellTiter-Glo, 72 h; Potency, µM (top dose mostly 46.1 µM), usual class: cytotoxic; actives 3.4% (n = 400,000); AID 1347076; note: nearly all actives have a fitted effect of over 60% in size
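Following 72 h at 37 degrees C with compound, KB-V1 cell viability was read by CellTiter-Glo luminescence, medium being phenol-red-free DMEM plus 10% FBS; concentration-response parameters came from normalized, curve-fitted qHTS data.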
Numbers stand for hits; ! = not active in a repeat. Unless noted, calls come from the whole dose curve; as a rule, active = well fitted curve in the direction sought with a large enough effect; inconclusive = small, poorly fitted or top-dose-only effect, or another doubt; inactive = no such curve, though single readings can be large; an effect the other way counts as inactive or inconclusive.

How did CN(Cc1cn(C)c2ccccc12)C(=S)Nc1cc(F)cc(F)c1 do in these assays?
KB-3-1 cytotox: inconclusive; PINK1 modulator: inactive; MCF10A rereplic: inactive; SW480 rereplic: inactive; KB-V1 MDR tox: 18.4µM

Results for Nc1c(Br)cc(Br)c2c1-c1ccc([N+](=O)[O-])cc1C2 ?
KB-3-1 cytotox: inactive; PINK1 modulator: inactive; MCF10A rereplic: inactive; SW480 rereplic: inactive; KB-V1 MDR tox: inconclusive

What do the screens show for `CCOc1ccc2oc(C(=O)N3CCN(Cc4ccccc4)CC3)c(C)c2c1`?
KB-3-1 cytotox: inactive; PINK1 modulator: inactive; MCF10A rereplic: 21µM; SW480 rereplic: inactive; KB-V1 MDR tox: inactive

What do the screens show for `Cc1ccc(S(=O)(=O)Oc2ccc3ccc(O)cc3c2)cc1`?
KB-3-1 cytotox: inactive; PINK1 modulator: inactive; MCF10A rereplic: 1µM; SW480 rereplic: inactive; KB-V1 MDR tox: inconclusive

Results for CN(C(=O)CSc1ncnc2sc3c(c12)CCCC3)C1CCS(=O)(=O)C1 (configuration not stated) ?
KB-3-1 cytotox: inactive; PINK1 modulator: inactive; MCF10A rereplic: inactive; SW480 rereplic: inactive; KB-V1 MDR tox: inactive

What do the screens show for `CCNC(=O)c1cc2c(=O)n3cccc(C)c3nc2n(Cc2ccc(C)cc2)c1=N`?
KB-3-1 cytotox: inconclusive; PINK1 modulator: inactive; MCF10A rereplic: inconclusive; SW480 rereplic: 2.1µM; KB-V1 MDR tox: inconclusive

How did Cc1ccc(N/C=C2/Sc3ccccc3NC2=O)cc1 do in these assays?
KB-3-1 cytotox: inactive; PINK1 modulator: 40µM; MCF10A rereplic: 18µM; SW480 rereplic: inactive; KB-V1 MDR tox: inconclusive

What do the screens show for `Cc1ccc2[nH]c3c(c2c1)CCCC3C(N)=O` (configuration not stated)?
KB-3-1 cytotox: inactive; PINK1 modulator: inactive; MCF10A rereplic: inactive; SW480 rereplic: inactive; KB-V1 MDR tox: inactive

What do the screens show for `O=C(O)CCN1C(=O)/C(=C\c2ccncc2)SC1=S`?
KB-3-1 cytotox: inactive; PINK1 modulator: inactive; MCF10A rereplic: inactive; SW480 rereplic: inactive; KB-V1 MDR tox: inactive

How did CCn1c(=O)n(-c2ccc3c(c2)OCO3)c2nc(-c3ccc(C(C)C)cc3)nc(C(N)=O)c21 do in these assays?
KB-3-1 cytotox: inactive; PINK1 modulator: inactive; KB-V1 MDR tox: inactive

How did O=C(Nc1nc(-c2cccs2)c(-c2cccs2)s1)C1CCCC1 do in these assays?
KB-3-1 cytotox: inconclusive; PINK1 modulator: inconclusive; MCF10A rereplic: inconclusive; SW480 rereplic: inactive; KB-V1 MDR tox: 20.6µM

What do the screens show for `Cc1ccc(/C=C(\C#N)C(=O)NC(C)c2ccccc2)o1` (configuration not stated)?
KB-3-1 cytotox: inactive; PINK1 modulator: inactive; MCF10A rereplic: inactive; SW480 rereplic: inactive; KB-V1 MDR tox: inactive

What do the screens show for `CC1(C)Cc2nc3sc4c(=O)n(CC(=O)NCc5ccco5)cnc4c3cc2CO1`?
KB-3-1 cytotox: inconclusive; PINK1 modulator: 11µM; MCF10A rereplic: 9.2µM; SW480 rereplic: 16µM; KB-V1 MDR tox: inactive

Results for FC(F)c1nc2nc(Cl)c(Cl)nc2[nH]1 ?
KB-3-1 cytotox: inconclusive; PINK1 modulator: inactive; KB-V1 MDR tox: inactive

How did C/C(=N\NC(=O)C1(C)CC1(Br)Br)c1ccc([N+](=O)[O-])cc1 (configuration not stated) do in these assays?
KB-3-1 cytotox: inactive; PINK1 modulator: inactive; MCF10A rereplic: inactive; SW480 rereplic: inactive; KB-V1 MDR tox: inactive

What do the screens show for `CC1CCCCC1NC(=O)c1ccco1` (configuration not stated)?
KB-3-1 cytotox: inactive; PINK1 modulator: inactive; MCF10A rereplic: inactive; SW480 rereplic: inactive; KB-V1 MDR tox: inactive

What do the screens show for `COc1ccc(Cl)cc1S(=O)(=O)N1CCC(C(=O)NCc2ccco2)CC1`?
KB-3-1 cytotox: inactive; PINK1 modulator: inactive; MCF10A rereplic: inactive; SW480 rereplic: inactive; KB-V1 MDR tox: inactive

Results for O=C1C(=O)N(CNc2ccccn2)c2ccccc21 ?
KB-3-1 cytotox: inconclusive; PINK1 modulator: inactive; MCF10A rereplic: 7.31µM; SW480 rereplic: 11.6µM; KB-V1 MDR tox: inactive

How did O=C1OCCN1C(=O)[C@H]1[C@H](c2ccc(Cl)cc2)C(c2ccccc2)=NN1c1ccc(Br)cc1 do in these assays?
KB-3-1 cytotox: inactive; PINK1 modulator: inactive; MCF10A rereplic: inconclusive; SW480 rereplic: 23µM; KB-V1 MDR tox: inactive

What do the screens show for `O=C(NC1=C(Nc2ccc(Cl)cc2)C(=O)c2ccccc2C1=O)c1ccccc1`?
KB-3-1 cytotox: 18µM; PINK1 modulator: inactive; MCF10A rereplic: inactive; SW480 rereplic: inconclusive; KB-V1 MDR tox: 21µM

How did Cc1ccc(NC(=O)c2cc(=O)c3ccccc3o2)c(C)c1 do in these assays?
KB-3-1 cytotox: inactive; PINK1 modulator: inactive; MCF10A rereplic: inactive; SW480 rereplic: inactive; KB-V1 MDR tox: inconclusive

Results for CCOC(=O)N1CCN(C(=O)COc2ccc(S(=O)(=O)Nc3ccc(OCC)cc3)cc2)CC1 ?
KB-3-1 cytotox: 21µM; PINK1 modulator: inactive; MCF10A rereplic: inactive; SW480 rereplic: inactive; KB-V1 MDR tox: inactive

Results for O=C(Nc1ccccc1Br)C1CCC(=O)N1Cc1ccccc1Cl (configuration not stated) ?
KB-3-1 cytotox: inactive; PINK1 modulator: inactive; MCF10A rereplic: inactive; SW480 rereplic: inactive; KB-V1 MDR tox: 21µM

Results for COc1ccccc1[C@@H]1C(c2cccc(Cl)c2)=NN(c2ccccc2)[C@H]1C(=O)N1CCOC1=O ?
KB-3-1 cytotox: inconclusive; PINK1 modulator: inactive; MCF10A rereplic: inconclusive; SW480 rereplic: 2.6µM; KB-V1 MDR tox: inactive

How did Cc1ccccc1NC(=O)C(C)OC(=O)C1CCCO1 (configuration not stated) do in these assays?
KB-3-1 cytotox: inactive; PINK1 modulator: inactive; KB-V1 MDR tox: inactive

How did CCc1ccc(C(=O)c2cn(CC(=O)Nc3ccc4c(c3)OCO4)c3cc(OC)c(OC)cc3c2=O)cc1 do in these assays?
KB-3-1 cytotox: inactive; PINK1 modulator: inactive; KB-V1 MDR tox: inactive

How did CC(C)(C)c1nc(SCC(=O)c2ccccc2)c2ccccc2n1 do in these assays?
KB-3-1 cytotox: inactive; PINK1 modulator: inconclusive; MCF10A rereplic: inconclusive; SW480 rereplic: inactive; KB-V1 MDR tox: inconclusive

Results for CCC(=O)N1CCc2cc(S(=O)(=O)CCC(=O)NCCc3ccccc3)ccc21 ?
KB-3-1 cytotox: inactive; PINK1 modulator: inactive; MCF10A rereplic: inactive; SW480 rereplic: inactive; KB-V1 MDR tox: inactive

How did CCOC(=O)N1CCN(C(c2ccnc3ccccc23)c2nnnn2-c2ccc3c(c2)OCCO3)CC1 (configuration not stated) do in these assays?
KB-3-1 cytotox: inconclusive; PINK1 modulator: inactive; KB-V1 MDR tox: 18µM
